“And” between values parts separate entries of the source, which are not always exact repeats. Equal entries are not always repeated. Screen size: about 260,000 compounds; about 1,500 (0.58%) were called active. Inconclusive results (about 5%) are left out.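 The calls were made as follows: active = inhibition above a set limit at one or more doses, reproduced on every date tested; inconclusive = results disagree between test dates, or hit never tested in dose response; inactive = the rest.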 The list is a sample of the results. Potency and affinity values are given separately.
What follows are compounds tested against Virion infectivity factor (Human immunodeficiency virus type 1 group M subtype B (isolate BH10)) + Virion infectivity factor (Human immunodeficiency virus type 1 group M subtype B (isolate BRU/LAI)) + Virion infectivity factor (Human immunodeficiency virus type 1 group M subtype B (isolate PCV12)) + Virion infectivity factor (Human immunodeficiency virus type 1 group M subtype B (isolate HXB2)) + DNA dC->dU-editing enzyme APOBEC-3G (Homo sapiens) (UniProt P69720+P69721+P69722+P69723+Q9HC16) (assay: HIV-1 Vif–A3G interaction blockers – biochemical, TR-FRET, GST-Vif 1-94, biotin-A3G peptide, dose response retest, primary screen (AID 1117319;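 also: Vif residues 1-94 fused to GST binding biotinylated APOBEC3G peptide 110-148; 0% = full assay without inhibitor and 100% = GST in place of GST-Vif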)). Conditions: TR-FRET GST-Vif / biotin-A3G peptide binding; hits give high values.

SMILES | inhibition
C=CCN1C(C(=O)c2ccccc2)=C(OC(=O)COc2ccccc2)c2ccccc2S1(=O)=O | -2.45% (inactive)
COc1cc(OC)cc(-c2cc(N3C(=O)Nc4ccccc4N3O)n[nH]2)c1 | 2.06% (inactive)
CCN(CC)CCCC(C)Nc1nccc2cccc(Cl)c12 (stereo unspecified) | -1% (inactive)
C=CCn1c(SCC(=O)NCCCC(=O)OCC)nc2scc(-c3ccco3)c2c1=O | -13% (inactive)
C=CCn1c(SCC(=O)NCCOC)nc2scc(-c3ccco3)c2c1=O | 27.8% (inactive)
Cc1onc(-c2c(F)cccc2Cl)c1C(=O)Nc1nnc(-c2ccccc2)s1 | -20.2% (inactive)
Cc1onc(-c2c(F)cccc2Cl)c1C(=O)Nc1nccs1 | -2.44% (inactive)
CCN1CCN(C(=O)c2ccc(CSc3ccc(C)cc3)cc2)CC1 | -0.41% (inactive)
O=C(Cn1c(=O)oc2ccccc21)Nc1ccc(S(=O)(=O)N2CCCCC2)cc1 | 16% (inactive)
O=Cc1cccc(OCc2cccc3ccccc23)c1 | -9.48% (inactive)
c1ccc(Cc2nnc3n2CCCCC3)cc1 | -1.19% (inactive)
c1ccc2c(c1)CCCN2Cc1nnnn1C1CCCC1 | 4.12% (inactive)
CSc1ccccc1NC(=O)CN(C)C(=O)c1c(C)nn(Cc2ccccc2)c1C | 0.13% (inactive)
CN(Cc1ccco1)C(=O)c1c[nH]c2ccc(S(=O)(=O)Nc3ccc4c(c3)OCCO4)cc2c1=O | 11.3% (inactive)
CCc1ccc(NS(=O)(=O)c2ccc3[nH]cc(C(=O)N(C)Cc4ccco4)c(=O)c3c2)cc1 | 6.93% (inactive)
CC(C)N(C(=O)[C@H]1C[C@H](CC(=O)NCCN2CCOCC2)C(=O)N2CCc3c([nH]c4ccc(Cl)cc34)[C@]12C)C(C)C | -2.31% (inactive)
C=CCn1c(COc2cccc(C)c2)nnc1SCC(=O)NC(=O)NCc1ccco1 | 3.84% (inactive) and 20.2% (inactive)
C=CCn1c(COc2ccccc2F)nnc1SCC(=O)NC(=O)NCc1ccco1 | 13.7% (inactive)
CC(C)(C)NC(=O)/C=C/c1cccs1 | -6.7% (inactive)
COc1ccc(/C=C2/C(=O)N=C(N)N2C)cc1OC | -1.18% (inactive)
CC(=O)c1ccc(Sc2nnnn2-c2ccccc2)c([N+](=O)[O-])c1 | 7.06% (inactive)

SMILES | inhibition
COC(=O)c1ccc(Sc2nnnn2-c2ccccc2)c([N+](=O)[O-])c1 | 4.9% (inactive)
Cc1csc(NC(=O)Cc2ccccc2[N+](=O)[O-])n1 | -11% (inactive)
CN(C(=O)CSc1nnc2ccccn12)C1CCS(=O)(=O)C1 (stereo unspecified) | 5.32% (inactive)
Cc1ccc(OCCCC(=O)Nc2ccc(S(N)(=O)=O)cc2)cc1 | -3.06% (inactive)
O=C1C=C(Nc2cccnc2)c2ccccc2C1=O | -2.43% (inactive)
O=C1C=C(Nc2ccccc2O)c2ccccc2C1=O | 29.9% (inactive)
O=[N+]([O-])c1ccc(Cl)c(/C=N/N2CCN(Cc3ccc(Cl)cc3)CC2)c1 | -0.57% (inactive)
CCOc1ccc(N/C(C)=C/C(=O)c2ccc(C)o2)cc1 | 1.46% (inactive)
CC1(C)CC(=O)C2=C(C1)c1c(ccc3ccccc13)NC2c1ccco1 (stereo unspecified) | 7.86% (inactive)
COc1cccc(C2Nc3ccc4ccccc4c3C3=C2C(=O)CCC3)c1O (stereo unspecified) | -3.25% (inactive)
Cc1onc(-c2ccccc2Cl)c1C(=O)NCc1ccccn1 | -1.21% (inactive)
COC(=O)COC(=O)CC(CC(N)=O)c1ccccc1 (stereo unspecified) | -2.81% (inactive)
COC(=O)Nc1nc2c(C)cccc2s1 | 1.68% (inactive)
Cc1cc(C(=O)Nc2nc3c(C)cccc3s2)c(C)o1 | 17.4% (inactive)
Cc1c(C(=O)c2ccc([N+](=O)[O-])cc2)c(=O)n(C)c(=O)n1C | -3.13% (inactive)
CCC(=O)N1CCC2(CC1)Oc1ccc(F)cc1C(=O)C21CC(c2cccnc2)=NO1 (stereo unspecified) | 3.73% (inactive)
CCOC(=O)C(=O)Cc1nc2ccccc2s1 | -1.72% (inactive)
CCOC(=O)C(Cc1ccnnc1)=NO | -0.8% (inactive)
Cc1nc2sc(C(c3ccco3)N3CCN(c4ccc(F)cc4)CC3)c(O)n2n1 (stereo unspecified) | 13.8% (inactive)
Cc1cc(C(=O)CN2CCCC2)c(C)n1-c1ccc(Cl)cc1 | 1.44% (inactive)
CC(=O)Oc1ccc2c(c1)C(=O)c1ccccc1CO2 | 7.33% (inactive)

SMILES | inhibition
O=C(Oc1ccc2c(c1)C(=O)c1ccccc1CO2)c1ccccc1 | 1.85% (inactive)
COc1ccc(CNC(=O)COC(=O)c2cccc(S(=O)(=O)N3CCOCC3)c2)cc1 | 10.9% (inactive)
COc1ccc(NC(=O)c2cnc3n(c2=O)CCS3)cc1OC | 10.7% (inactive)
CCOc1ccc(/C=C(\C(=O)O)c2ccc(S(=O)(=O)N3CCOCC3)s2)cc1OC | 28.4% (inactive)
O=S(=O)(Cc1cc(Sc2ccc(Cl)cc2)nc(-c2ccccc2)n1)c1ccccc1 | 3.1% (inactive)
O=C1CCN(Cc2ccco2)C(=S)N1 | 3.3% (inactive)
O=C1C2C(C(=O)N1Cc1ccco1)C1C=CC2C12CC2 (stereo unspecified) | -1.81% (inactive)
CC1CN(Cc2ccco2)C(=S)NC1=O (stereo unspecified) | 1.05% (inactive)
O=C1CC(=O)N(Cc2cccs2)C(=O)N1 | 18% (inactive)
COc1ccc(-n2c(=O)c(CCC(=O)N(C)Cc3cccs3)nc3ccccc32)cc1 | -5.63% (inactive)
COc1ccccc1NS(=O)(=O)c1ccc(C)c(C(=O)NCC2(N(C)C)CCCCC2)c1 | -8.71% (inactive)
CCOC(=O)c1cc2cc(OC)ccc2nc1C | 4.64% (inactive)
Cc1nc2ccc(F)cc2cc1C(=O)NC(C)C | -0.13% (inactive)
CCc1nc(NCc2ccc3c(c2)OCO3)c2oc3ccccc3c2n1 | 5.19% (inactive)
CCNC(=O)CN(c1ccc(CC)cc1)S(C)(=O)=O | -1.87% (inactive)
Cc1nc(Nc2ccc(Cl)c(Cl)c2)sc1C(/C=C/c1ccc2c(c1)OCO2)=NNc1ccc([N+](=O)[O-])cc1[N+](=O)[O-] | 0.47% (inactive)
CCCN(CC(=O)Nc1ccccc1OC)C(=O)Cn1[nH]c(=O)c2ccccc2c1=O | -0.74% (inactive)
O=C(O)/C(=C\c1cccc(F)c1)c1ccc(S(=O)(=O)N2CCCC2)s1 | 18.6% (inactive)
O=C(O)/C(=C\c1cccc(O)c1)c1ccc(S(=O)(=O)N2CCCC2)s1 | 14.8% (inactive)

— PubChem BioAssay AID1117319 (Southern Research Institute, 2015)
